Screening results: PubChem, Buhrlage Lab, Dana-Farber Cancer Institute and Novartis Institutes for BioMedical Research (Cambridge, Mass)
USP17 block – human USP17-like deubiquitinase inhibition | inhibition, % at 50 µM | 47,000 tested, 6.5% active | AID 1645855 | A8MUK1 | purified USP17, Ub-rhodamine cleavage fluorescence, 3 h
Target sequence (A8MUK1 whole entry, looked up): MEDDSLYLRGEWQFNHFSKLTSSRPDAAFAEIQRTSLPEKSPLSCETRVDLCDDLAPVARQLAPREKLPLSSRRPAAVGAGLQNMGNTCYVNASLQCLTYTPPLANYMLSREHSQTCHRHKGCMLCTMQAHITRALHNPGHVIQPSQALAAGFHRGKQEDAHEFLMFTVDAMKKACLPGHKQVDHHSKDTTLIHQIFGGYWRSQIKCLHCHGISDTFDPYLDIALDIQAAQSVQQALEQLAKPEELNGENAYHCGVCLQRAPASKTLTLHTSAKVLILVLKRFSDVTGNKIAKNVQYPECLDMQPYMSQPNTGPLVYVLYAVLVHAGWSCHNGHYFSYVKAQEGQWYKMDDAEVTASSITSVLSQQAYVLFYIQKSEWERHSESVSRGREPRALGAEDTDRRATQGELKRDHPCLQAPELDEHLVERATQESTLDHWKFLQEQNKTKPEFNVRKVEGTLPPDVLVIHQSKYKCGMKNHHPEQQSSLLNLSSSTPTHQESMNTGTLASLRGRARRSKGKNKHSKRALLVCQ
USP8 block – inhibitors of human USP8 deubiquitinase; P40818; purified USP8, Ub-rhodamine cleavage fluorescence, 30 min; inhibition, % at 20 µM; 47,000 tested, 4.2% active; AID 1645853
USP28 block – human USP28 deubiquitinase inhibition; Q96RU2; purified USP28, Ub-rhodamine cleavage fluorescence, 30 min; inhibition, % at 25 µM; 47,000 tested, 3% active; AID 1645857
USP30 inh – human USP30 deubiquitinase inhibition. purified USP30, Ub-rhodamine cleavage fluorescence. 47,000 tested, 5.3% active. inhibition, % at 25 µM. AID 1645860
USP7 inh – human USP7 deubiquitinase inhibition. Q93009. purified USP7, Ub-rhodamine cleavage fluorescence. inhibition, % at 20 µM. 47,000 tested, 0.3% active. AID 1645854
USP10 inh – human USP10 deubiquitinase inhibition. 47,000 tested, 1.1% active. inhibition, % at 20 µM. Q14694. AID 1645856. purified USP10, Ub-rhodamine fluorescence, 60 min
* = called active by the depositor; i = inactive; . = not tested or not shown. The list is not random: actives were taken first. Their share in the collection is about 13%. Rule as the data show it: active = inhibition above about 30%; inactive = the rest.

SMILES | USP17 block | USP8 block | USP28 block | USP30 inh | USP7 inh | USP10 inh
CCOCCCn1c(SCC(=O)Nc2ccccc2C(F)(F)F)nc2ccccc2c1=O | 44.1* | 0.3 | 18.3 | 55.4* | -0.4 | 3.0
Cc1ccccc1OCC1=NN2C(=N)/C(=C/c3cn(Cc4ccc(Cl)cc4)c4ccccc34)C(=O)N=C2S1 | . | -32.2 | -42.5 | -70.4 | 0.2 | -2.4
Cc1ccc(C(=O)N2CCc3cc(-c4nc(NC(=O)CN5CCCCCC5)sc4C)ccc32)cc1 | 12.9 | 5.8 | 4.7 | 3.5 | -87.7 | -1.9
COc1ccc(OCC(=O)Nc2nc(-c3ccc(OC)c(OC)c3)ns2)cc1 | -14.0 | -0.6 | -12.1 | -32.1 | 2.2 | 0.0
Cc1cccc(NC(=O)CSc2nnc(-c3ccco3)n2Cc2ccco2)c1C | 3.3 | 0.6 | 6.2 | 5.4 | -2.6 | -0.4
Cc1cccc(NC(=O)CC2C(=O)Nc3nc(-c4ccccc4)nn32)c1 (centres undefined) | 15.6 | 18.5 | 13.9 | 31.1* | 11.3 | 9.0
CCN(CC)C(=O)Cn1cc(S(=O)(=O)Cc2c(F)cccc2Cl)c2ccccc21 | 14.3 | -2.2 | -0.5 | 37.7* | -0.8 | 6.5
O=C(COc1ccc2ccccc2c1)NCc1nnnn1-c1ccc(F)c(F)c1 | 47.6* | -22.4 | 1.9 | 9.5 | 2.0 | 2.1
CC(C)n1ccc(-c2cc(C(=O)NCCc3ccccn3)c3ccccn23)n1 | -53.1 | -144.3 | 1.0 | -118.4 | -21.8 | -9.4
CCNC(=O)c1ccc(N2CCNCC2)c(NS(=O)(=O)c2cc(C)ccc2C)c1 | 2.9 | 35.9* | 4.1 | 0.6 | -1.9 | -2.5
O=C(CCCCn1c(=O)c2ccccc2n(Cc2ccccc2F)c1=O)NCCc1ccccc1 | 55.6* | 17.4 | 2.7 | -0.3 | 2.1 | 10.5
COc1ccc(C)cc1NC(=O)Nc1nnc(CC(=O)NCc2ccccc2)s1 | 18.5 | 37.6* | -0.9 | 11.0 | 13.8 | 18.9
Cc1nccc(C(=O)N2CCCC(c3ncc(Cc4ccc(F)cc4)o3)C2)n1 (centres undefined) | 0.1 | -1.5 | 2.2 | 0.0 | -0.4 | 0.0
c1cc(-c2cncnc2)nc(C2CN(Cc3ccnc4ccccc34)CCO2)c1 (centres undefined) | -1.4 | -12.8 | -2.0 | -37.9 | 3.2 | -2.4
COc1cccc(Sc2nc(-c3ccccc3)ncc2S(=O)(=O)c2ccccc2)c1 | -20.5 | -4.6 | -12.0 | -8.6 | 4.9 | 3.6
CN(c1ccccc1)S(=O)(=O)c1cccc(C(=O)N2CCCCCC2)c1 | 2.4 | -1.8 | . | . | -1.3 | -0.2
c1cc2c(cc1-c1nnc(C3(c4ccc5c(c4)OCO5)CCOCC3)o1)OCCO2 | -4.6 | -1.3 | 0.9 | 33.3* | 2.7 | 4.9
O=C(CCCc1c[nH]c2ccccc12)Nc1ccc2c(c1)OCCO2 | -35.2 | 6.5 | 74.7* | -20.0 | -3.1 | 2.0
CCOC(=O)c1[nH]c2cc(OC)c(OC)cc2c1NS(C)(=O)=O | -0.5 | -1.3 | . | . | 0.7 | -2.1
O=C(c1ccc(Cl)cc1)N(c1ccccn1)C1CCCCC1 | 86.5* | 54.2* | 47.6* | 80.5* | 51.6* | 70.7*
COc1ccc(Cn2c(SCc3ccc(C(=O)NCCc4ccccc4)cc3)nc3ccncc32)cc1 | 32.0* | -4.5 | 29.5 | 53.1* | 10.8 | 14.2
Cc1ccc(NC(=O)Cn2cc(S(=O)(=O)Cc3ccccc3)c3ccccc32)cc1Cl | -11.5 | -3.1 | -60.9 | -75.6 | -2.3 | -8.0
COc1ccc(-c2cn3c(C)c(C(=O)Nc4cccc(C(C)=O)c4)sc3n2)cc1 | -25.6 | 0.0 | -65.3 | -68.0 | -1.9 | -8.6
COc1cccc(C(=O)NCC(=O)Nc2nc3ccccc3[nH]2)c1 | 58.9* | 11.4 | 15.7 | 20.9 | 6.3 | 8.1
Cc1ccc(CNC(=O)NC2CCN(c3ccccc3)C2=O)cc1 (centres undefined) | 7.6 | 31.8* | 9.2 | 32.8* | 9.4 | 5.7
SMILES | USP17 block | USP8 block | USP28 block | USP30 inh | USP7 inh | USP10 inh
O=C(c1ccccc1Cl)N1CCN(C23CC4CC(CC(C4)C2)C3)CC1 | -0.2 | 3.3 | 5.4 | 15.2 | 2.6 | -1.4
COc1c(O)c(O)c2c(=O)cc(-c3ccc(O)cc3)oc2c1OC | 67.2* | 19.7 | 40.3* | 13.2 | -44.7 | 13.8
c1cncc(CN2CCC[C@H]2c2nc(-c3ccc(N4CCOCC4)nc3)no2)c1 | -22.2 | 11.3 | -1.6 | -19.5 | -3.8 | -1.6
O=S1(=O)CCN(Cc2ccccc2)c2c(F)nc(N3CCCCC3)c(F)c21 | 53.5* | 87.5* | -9.2 | -21.6 | -6.9 | -0.8
Cc1ccc(-c2c3c(=O)n(C)c(=O)n(C)c3cn2-c2ccc3c(c2)OCCO3)cc1 | 14.4 | 63.2* | -22.0 | -38.6 | -3.1 | -0.9
COc1cccc(NC(=O)c2ccc(=O)n(Cc3ccc(F)cc3)c2)c1 | 0.6 | 9.8 | 11.9 | 14.5 | -13.0 | 2.6
